In PubChem BioAssay (Tox21):
Inconclusive results are not listed. A call without a number means that no potency is given here. A number with no mark means an inactive call. Active and inactive are the calls of the source. Calls follow the shape of the dose curve; as a rule, active = well fitted inhibition curve with a large enough effect in the signal ratio in the repeat runs (not every such curve was filed as active); inconclusive = weak or mixed curves, or effect the other way; inactive = flat fitted curve, though single readings scatter; the % refers to the signal ratio.

Experiment: cAMP Responsive Elements (CRE) small molecule antagonists, cell-based qHTS assay (AID 1963591)
Conditions: CRE-bla HEK293T, beta-lactamase FRET ratio; series mostly up to 92.4 µM
In short: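 Inhibition of NKH477-driven (0.25 uM final) CRE-beta-lactamase signal in HEK293T cells, 3 h compound exposure at 37 °C, detected by FRET substrate fluorescence.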

| SMILES | Potency | activity change, negative = inhibition |
| --- | --- | --- |
| CCCOC(=O)CC | inactive |  |
| C=CC(=O)N1CCOCC1 | inactive |  |
| C=CCOCC(O)CS(=O)(=O)O (stereo not given) | inactive |  |
| CCCCNCC | inactive |  |
| CCCC1CCC(=O)CC1 | inactive |  |
| CCC(C)COC(C)=O (stereo not given) | inactive |  |
| CCCNC(C)(C)COC(=O)c1ccccc1 | inactive |  |
| Cc1ccc(C#N)cc1 | inactive |  |
| Cc1nnc(SCC2=C(C(=O)O)N3C(=O)[C@@H](NC(=O)Cn4cnnn4)[C@H]3SC2)s1 | inactive |  |
| CCN(CC)CCNC(C(=O)OCCC(C)C)c1ccccc1 (stereo not given) | inactive |  |
| CCOC(=O)CC(C)C | inactive |  |
| CCCCCCCCCCCCC1CO1 (stereo not given) | inactive |  |
| O=C(O)/C=C(\CC(=O)O)C(=O)O | inactive |  |
| CCCCCCCCS(=O)(=O)O | inactive |  |
| CC(C)CCCCCOC(=O)CCCCC(=O)OCCCCCC(C)C | inactive |  |
| CCOc1ccc(NC(N)=O)cc1 | inactive |  |
| CC1(C)CC(O)CC(C)(C)N1[O] | inactive |  |
| CC(C)COC(=O)CCCCC(=O)OCC(C)C | inactive |  |
| O=C1NCC2(CCN(CCc3ccccc3)CC2)O1 | inactive |  |
| C=C(C)C(=O)OCC | inactive |  |

| SMILES | Potency | activity change, negative = inhibition |
| --- | --- | --- |
| CC(CO)(CO)[N+](=O)[O-] | inactive |  |
| C=CCCCCCCCCCCCCCC |  | -3.11% [at 18.9 µM] |
| OC(C#CCN1CCCC1)(c1ccccc1)c1ccccc1 | inactive |  |
| C=C(C)[C@@H]1CC=C(C)C(=O)C1 | inactive |  |
| CCC(C)N (stereo not given) | inactive |  |
| COC(C)=O | inactive |  |
| CCCCN1C[C@H](O)[C@@H](O)[C@H](O)[C@H]1CO | inactive |  |
| CC(=O)OCC(=O)NCCCOc1cccc(CN2CCCCC2)c1 | inactive |  |
| OC1CCCCC1c1ccccc1 (stereo not given) | inactive |  |
| CCCCCCCCCCC=O | inactive |  |
| CC(C)(C)CC(C)(C)N | inactive |  |
| C=CCCCCCCCCOC(C)=O | inactive |  |
| C[C@H](NC(CCc1ccccc1)C(=O)O)C(=O)N1CCC[C@H]1C(=O)O (stereo not given in full) | inactive |  |
| CC(N=C(NC#N)Nc1ccncc1)C(C)(C)C (stereo not given) | inactive |  |
| OCCC1CCCCN1 (stereo not given) | inactive |  |
| C[C@]12CCC(=O)C=C1CC[C@H]1[C@@H]3CC[C@](O)(C(=O)CO)[C@@]3(C)C[C@H](O)[C@@]12F | inactive |  |
| CCC(C)(CCC(C)C)C(=O)O (stereo not given) | inactive |  |
| COP(=O)(O)OP(=O)(O)OC | inactive |  |
| CCCC(=O)OC/C=C(\C)CCC=C(C)C | inactive |  |
| NNC(=O)CP(=O)(c1ccccc1)c1ccccc1 | inactive |  |
